Data taken from paper PMC4552634, “A New Set of Chemical Starting Points with Plasmodium falciparum Transmission-Blocking Potential for Antimalarial Drug Discovery” (PLoS ONE, 2015).
Out of some 13,000 compounds screened, about 3,200 (25%) showed an effect of 50% or more. The list shows a part of the results.

Each molecule was assayed on P. falciparum stage V gametocytes. Conditions: 48 h, 5 µM; inhibitor.
Parameters: BacTiter-Glo ATP luminescence viability of purified stage V gametocytes in 384-well plates, per cent inhibition versus DMSO

| SMILES | % Inhibition |
| --- | --- |
| CCCCCCn1c(Sc2ccc(C#N)c([N+](=O)[O-])c2)nnc1-c1cccs1 [TCMDC-135586] | 11.04% |
| Cc1cc(C)c(CON2C(N)=NC(N)=NC2(C)C)cc1C [TCMDC-131652] | -5.978% |
| NC(=O)c1sc(-n2cnc3ccccc32)cc1OCc1ccccc1[N+](=O)[O-] [TCMDC-134488] | 13.6% |
| O=C(Nc1ccc(F)c(F)c1)c1ccc(CN2CCCN(Cc3cccc(F)c3)CC2)cc1 [TCMDC-136389] | 9.307% |
| c1ccc(-n2cncn2)cc1 [TCMDC-124291] | 2.88% |
| CCc1cn2c3c(cc(C(=O)N[C@@H](Cc4cccc(F)c4)[C@H](O)CNC4CCCCC4)cc13)N(C)S(=O)(=O)CC2 [TCMDC-135659] | 47.1% |
| O=S(=O)(c1ccc2cc[nH]c2c1)N1CCC[C@@H]1CCN1CCC(c2c[nH]c3cnccc23)CC1 [TCMDC-141158] | 68.56% |
| CCCCN(CCCC)Cc1cc(N(C)c2ccc([N+](=O)[O-])cn2)ccc1O [TCMDC-137484] | -6.258% |
| COc1ccc(NC(=O)CCNc2cc(C)nc(NCCc3ccccc3)n2)cc1 [TCMDC-134770] | 41.15% |
| CN1CCC(NCc2ccc(-c3cnc(NCc4ccccc4)nc3)cc2)CC1 [TCMDC-134120] | 82.56% |
| Cc1cc(C(F)(F)F)n2nc(C3CCN(Cc4cc(C)c(O)c(C)c4)C3)cc2n1 (stereo not drawn) [TCMDC-124827] | 92.15% |
| CCC(Nc1noc(-c2c(-c3ccccc3)noc2C)n1)c1ccccc1 (centres unmarked) [TCMDC-134200] | 3.321% |
| CCCCCCN1CCCN(Cc2ccc(C(=O)Nc3ccc(CCC)cc3)cc2)CC1 [TCMDC-136424] | 9.552% |
| CC(C)c1ccc(S(=O)(=O)N(c2ccc3c(c2)OCO3)C2CCN(Cc3ccccc3)C2)cc1 (stereo not drawn) [TCMDC-134099] | -69.31% |
| C=CC[C@@H](C(=O)OCC)[C@@H]1[C@@H](N(CC=C)C(=O)OC(C)(C)C)CCN1C(=O)OCc1ccccc1 [TCMDC-132035] | 7.25% |
| O=C(Nc1cccc(F)c1)N(Cc1ccc(-c2cccc(CN3CCNCC3)c2)cc1)C1CCN(Cc2ccccc2)CC1 [TCMDC-139638] | 105.9% |
| [O-][s+]1c(Cl)c(-c2ccc(Cl)cc2)c2ccc(Cl)cc21 (centres unmarked) [TCMDC-124011] | 120.8% |
| COc1cc(-n2c(CN3CCCC3)nc3cc(-c4ccc(Cl)cc4)sc3c2=O)ccc1OCCN1CCCC1 [TCMDC-135298] | 36.8% |
| Cc1cccc2nc(-c3cccc(-c4cccc(CN5CCN(c6ccc(C#N)cn6)CC5)c4)c3)[nH]c12.O=C(O)C(F)(F)F [TCMDC-133118] | 18.89% |
| O=C(CCNc1ccnc(NCCc2ccccc2)n1)Nc1ccccc1 [TCMDC-134809] | 42.97% |
| CCC(C)CNC(=O)CN1CN(c2ccccc2)C2(CCN(C(=O)c3ccc(Br)cc3)CC2)C1=O (stereo not drawn) [TCMDC-125167] | -9.167% |

| SMILES | % Inhibition |
| --- | --- |
| COc1cc(CN2CCC(NC(=O)[C@H](Cc3ccccc3)NC(=O)Nc3ccc(Oc4ccccc4)cc3)C2)ccc1O (some centres unmarked) [TCMDC-140500] | -15.62% |
| CN(CCc1ccccn1)Cc1ccc(-c2ccc(-c3nc4ccccc4[nH]3)s2)cc1 [TCMDC-136766] | 58.81% |
| CCN(CC)CC(O)CNc1c2ccc([N+](=O)[O-])cc2nc2cc(OC)c(OC)cc12.Cl (stereo not drawn) [TCMDC-138079] | 90.61% |
| COc1cc(C=CC(=O)N2CCC(CN3CCC(c4c[nH]c5ccccc45)CC3)CC2)ccc1O [TCMDC-139913] | -95.05% |
| CCCN(CCC)C(C)CCC(C)Nc1c2ccc(Cl)cc2nc2ccc(OC)cc12 (stereo not drawn) [TCMDC-137516] | 50.36% |
| N#Cc1cccc(NC(=O)Nc2cccc(-c3ccc(-c4nc5ccc(C(F)(F)F)cc5[nH]4)cc3)c2)c1 [TCMDC-133191] | -49.97% |
| O=C(Nc1ccc(-c2nc3ccccc3[nH]2)cc1)c1ccc(Cl)s1 [TCMDC-123725] | -15.63% |
| Fc1cc(Cl)ccc1Nc1ccnc2cc(-c3ccc(CN4CCSCC4)o3)ccc12 [TCMDC-138392] | 1.462% |
| C=C(C)C1CC=C(CN2CCC(N3CCc4cc(NC(=O)c5cc(C)on5)ccc43)C2)CC1 (centres unmarked) [TCMDC-135089] | 10.83% |
| COc1cccc(-c2cc(-c3ccc(NC(=O)c4ccccc4)cc3)c3c(N)ncnc3n2)c1 [TCMDC-134855] | -19.07% |
| N#CC(c1ccc(Br)cc1)c1ccc2c(C(F)(F)F)cc(C(F)(F)F)nc2n1 (stereo not drawn) [TCMDC-123754] | 9.304% |
| COc1ccc2nc3cc(Cl)ccc3c(NCCCO)c2c1 [TCMDC-124144] | 20.12% |
| COc1cc2nc(C)nc(Nc3cccc(Br)c3)c2cc1OC [TCMDC-131939] | -0.682% |
| CCCN1CCN(c2ccc(NS(=O)(=O)c3ccc(C(=O)Nc4ccc(Cl)cc4)cc3)cc2)CC1 [TCMDC-136351] | 71.9% |
| CCN1CCN(c2cc(C)c3cc(NC(=O)c4ccc(C(C)(C)C)cc4)ccc3n2)CC1 [TCMDC-125579] | -38.88% |
| Cc1ccc2cc(NC(=O)CCCCCCCON3C(N)=NC(N)=NC34CCCCC4)ccc2n1 [TCMDC-140377] | 0.7997% |
| CC(C)(C)OC(=O)C1CCCN(Cc2ccc(-c3cccc(-c4nc5ccccc5[nH]4)c3)cc2)C1.O=C(O)C(F)(F)F (centres unmarked) [TCMDC-132560] | 11.65% |
| COc1cc(OC)cc(-c2nn(-c3ccc([N+](=O)[O-])cc3C#N)c(=S)n2Cc2ccco2)c1 [TCMDC-134715] | 75.07% |
| COc1cc2c(cc1OC)C(C(=O)Nc1cc(OC)c(OC)c(OC)c1)C(c1ccc(SC)cc1)N(C)C2=O (centres unmarked) [TCMDC-125151] | 59.65% |
| CCCN(CCC)S(=O)(=O)c1ccc(C(=O)N2CCC(C(=O)OCC)CC2)cc1 [TCMDC-139301] | 16.88% |
